Records with an inconclusive call do not appear. A call without a number means that no potency is given here. The source made the active and inactive calls. Calls follow the shape of the full dose curve.

Chain of Acetylcholinesterase (Homo sapiens) (P22303 whole entry, looked up): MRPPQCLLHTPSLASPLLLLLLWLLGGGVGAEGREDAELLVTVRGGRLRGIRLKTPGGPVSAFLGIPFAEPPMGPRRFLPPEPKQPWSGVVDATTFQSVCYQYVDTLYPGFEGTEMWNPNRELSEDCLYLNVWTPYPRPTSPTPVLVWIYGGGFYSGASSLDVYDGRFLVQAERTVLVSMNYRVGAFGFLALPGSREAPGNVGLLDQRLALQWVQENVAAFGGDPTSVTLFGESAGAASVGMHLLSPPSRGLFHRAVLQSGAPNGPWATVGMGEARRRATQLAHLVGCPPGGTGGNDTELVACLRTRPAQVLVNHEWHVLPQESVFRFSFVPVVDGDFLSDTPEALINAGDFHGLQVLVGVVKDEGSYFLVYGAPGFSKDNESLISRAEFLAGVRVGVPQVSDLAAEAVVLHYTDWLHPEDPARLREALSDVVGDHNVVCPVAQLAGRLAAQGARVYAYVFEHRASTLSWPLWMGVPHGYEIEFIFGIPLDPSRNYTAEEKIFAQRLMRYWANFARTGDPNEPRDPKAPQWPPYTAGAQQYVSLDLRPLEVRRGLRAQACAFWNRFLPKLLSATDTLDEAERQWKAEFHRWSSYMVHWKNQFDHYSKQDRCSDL

One experiment has as its target Acetylcholinesterase (Homo sapiens) (UniProt P22303). Description: Acetylcholinesterase (AChE) small molecule antagonists: enzyme-based qHTS assay (AID 1347397). Also: nearly all actives have a fitted effect of over 55% in size. The following applies: Potency: AChE enzyme activity inhibition; outcome: AChE enzyme activity inhibition; series mostly up to 115 µM. The gist of the method:
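First, recombinant human AChE (50 mU/mL as dispensed) received test compound or DMSO. Second, plates stood 30 min at room temperature. Third, DTNB and acetylthiocholine were added, followed by 10 min at room temperature and colorimetric detection.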
In general terms: In qHTS, concentration-response curves come from the screen itself.
`CN1CCCC1`: the Potency entry is “inactive”.

In the case of `CC(C)CCCO`, the Potency entry is “inactive”.

Turning to `CN1CCC(=C2c3ccccc3Sc3ccccc32)CC1`, the Potency entry is “inactive”.

For `CCCCOC(=O)/C=C\C(=O)OCCCC`, the Potency result was “inactive”.

As for `OCC(CO)n1cnc(-c2ccc(F)cc2)c1-c1ccnc(Oc2ccccc2)n1`, the Potency result was “inactive”.

With `Cc1ccccc1S`, the Potency result is “inactive”.

Take `CC[N+]1(CC)CCC(=C(c2ccccc2)c2ccccc2)C1C` (stereo unspecified): the Potency entry is “inactive”.

For `NC(=O)c1ccccc1`, the Potency entry was “inactive”.

With `COc1ccc(/C=C/c2cc(OC)cc(=O)o2)cc1`, the Potency result is “inactive”.

For `Cc1cc(C)c(O)c(C(C)(C)C)c1`, the Potency entry was “inactive”.

On to `CC(C)=CCC/C(C)=C/COC=O`, for which the Potency result was “inactive”.

For the molecule `CCOc1ccccc1O`, the Potency result was “inactive”.

For the molecule `CCC1(C)NC(=O)NC1=O` (stereo unspecified), the Potency result is “inactive”.

Turning to `CC[C@H]1O[C@]2(CC[C@@H]1C)C[C@@H]1C[C@@H](C/C=C(\C)C[C@@H](C)/C=C/C=C3\CO[C@@H]4[C@H](O)C(C)=C[C@@H](C(=O)O1)[C@]34O)O2`, the Potency result is “inactive”.

Consider `CC(C)(C)c1cc(CO)cc(C(C)(C)C)c1O`, for which the Potency entry was “inactive”.

For `COc1cccc(OC)c1`, the Potency entry was “inactive”.

Consider `CCO[Si](OCC)(OCC)OCC`, for which the Potency result is “inactive”.

On to `OC1CCC(C2CCCCC2)CC1` (stereo unspecified), for which the Potency result was “inactive”.

Consider `OC1CCCCC1c1ccccc1` (stereo unspecified), for which the Potency entry is “inactive”.

On to `CCN(CC)CCOc1ccc(Cc2ccccc2)cc1`, for which the Potency result is “inactive”.

On to `Nc1nc(N)nc(-c2cc(Cl)ccc2Cl)n1`, for which the Potency result was “inactive”.

Another experiment shares this target. Kind of experiment: Acetylcholinesterase (AChE) small molecule antagonists: fluorescence cell-based qHTS assay (AID 1347398). Also: nearly all actives have a fitted effect of over 50% in size. The following applies: SH-SY5Y cells; Potency: AChE activity; outcome: AChE activity; series mostly up to 115 µM. The gist of the method:
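Homogeneous quantitative HTS format. SH-SY5Y cells seeded at 2,000 per well settle overnight at 37 C. Compound pretreatment runs 30 min (37 C, 5% CO2); substrate/probe mix then reacts 40 min at RT before reading 490/520 nm.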
On to `C/C=C(\C)C#N`, for which the Potency result is “inactive”.

On to `CC(=O)OC(OC(C)=O)c1ccc([N+](=O)[O-])o1`, for which the Potency result was “inactive”.

On to `Fc1ccc(C(c2ccc(F)cc2)N2CCN(C/C=C/c3ccccc3)CC2)cc1`, for which the Potency result was “inactive”.

Take `COC(=O)C1=C(C)NC(COC(N)=O)=C(C(=O)OC(C)C)C1c1cccc(Cl)c1Cl` (stereo unspecified): the Potency entry was “inactive”.

Regarding `CCCCc1ccc2c(n1)[C@@H](c1ccc(OC)cc1C[C@H](C)C(=O)O)[C@H](C(=O)O)[C@H]2c1ccc2c(c1)OCO2`, the Potency entry is “inactive”.

Consider `CCOc1ccc2ccccc2c1C(=O)N[C@@H]1C(=O)N2[C@@H]1SC(C)(C)[C@@H]2C(=O)O`, for which the Potency entry is “inactive”.

Regarding `O=C(NCCO[N+](=O)[O-])c1cccnc1`, the Potency entry was “inactive”.

For the molecule `CC(=O)Nc1ccc(OCCOCCOc2ccc(NC(C)=O)cc2)cc1`, the Potency result was “inactive”.

In the case of `COCCOCCOCCOCCOC`, the Potency result is “inactive”.

As for `O=C(O)[C@@H]1[C@H]2C[C@H]3c4[nH]c5ccccc5c4CCN3C[C@@H]2CC[C@@H]1O`, the Potency entry is “inactive”.

With `CC1(C)CCC(C)(C)c2cc(C(=O)Nc3ccc(C(=O)O)cc3)ccc21`, the Potency result is “inactive”.

For the molecule `Nc1ccc(NC(=O)c2ccc(N)cc2)cc1`, the Potency entry is “inactive”.

On to `CNC(C)=O`, for which the Potency entry was “inactive”.

For `CC(C)c1ccc2oc3nc(N)c(C(=O)O)cc3c(=O)c2c1`, the Potency result was “inactive”.

`FC(F)(F)C(Cl)(Cl)Cl`: the Potency entry is “inactive”.

As for `O=S(O)(O)=S`, the activity change, negative = inhibition was 2.89% [at 10.5 µM] (inactive).

As for `C[C@@H](O)[C@H]1C(=O)N2C(C(=O)O)=C(SCCN=CN)C[C@H]12`, the Potency result was “inactive”.

For the molecule `C#C[C@]1(O)CC[C@H]2[C@@H]3CCc4cc(OC5CCCC5)ccc4[C@H]3CC[C@@]21C`, the Potency result was “inactive”.

For `CCCCCCC(C)Nc1ccc(Nc2ccccc2)cc1` (stereo unspecified), the Potency entry is “inactive”.

Turning to `CN1CCCC1`, the Potency result was “inactive”.

For the molecule `CC(C)CCCO`, the Potency result is “inactive”.

As to `CN1CCC(=C2c3ccccc3Sc3ccccc32)CC1`, the Potency result is “inactive”.

In the case of `CCCCOC(=O)/C=C\C(=O)OCCCC`, the Potency entry was “inactive”.

Take `OCC(CO)n1cnc(-c2ccc(F)cc2)c1-c1ccnc(Oc2ccccc2)n1`: the Potency entry is “inactive”.

Turning to `Cc1ccccc1S`, the Potency entry is “inactive”.

As for `CC[N+]1(CC)CCC(=C(c2ccccc2)c2ccccc2)C1C` (stereo unspecified), the Potency result was “inactive”.

With `NC(=O)c1ccccc1`, the Potency entry was “inactive”.

In the case of `COc1ccc(/C=C/c2cc(OC)cc(=O)o2)cc1`, the Potency entry is “inactive”.

Take `Cc1cc(C)c(O)c(C(C)(C)C)c1`: the Potency result was “inactive”.

Consider `CC(C)=CCC/C(C)=C/COC=O`, for which the Potency entry is “inactive”.

As to `CCOc1ccccc1O`, the Potency result is “inactive”.

In the case of `CCC1(C)NC(=O)NC1=O` (stereo unspecified), the Potency entry is “inactive”.

As to `CC[C@H]1O[C@]2(CC[C@@H]1C)C[C@@H]1C[C@@H](C/C=C(\C)C[C@@H](C)/C=C/C=C3\CO[C@@H]4[C@H](O)C(C)=C[C@@H](C(=O)O1)[C@]34O)O2`, the Potency entry is “inactive”.

Consider `CC(C)(C)c1cc(CO)cc(C(C)(C)C)c1O`, for which the Potency result is “inactive”.

On to `COc1cccc(OC)c1`, for which the Potency result was “inactive”.

Regarding `CCO[Si](OCC)(OCC)OCC`, the Potency result was “inactive”.

As to `OC1CCC(C2CCCCC2)CC1` (stereo unspecified), the Potency result is “inactive”.

With `OC1CCCCC1c1ccccc1` (stereo unspecified), the Potency result is “inactive”.

On to `CCN(CC)CCOc1ccc(Cc2ccccc2)cc1`, for which the Potency entry was “inactive”.

Regarding `Nc1nc(N)nc(-c2cc(Cl)ccc2Cl)n1`, the Potency entry is “inactive”.

The target is the same in the next experiment. Kind of experiment: Acetylcholinesterase (AChE) small molecule antagonists: enzyme-based qHTS assay with human liver microsomes (AID 1347399). Also: nearly all actives have a fitted effect of over 60% in size. The following applies: Potency: qHTS inhibition; outcome: qHTS inhibition; series mostly up to 115 µM. Put shortly:
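Recombinant human AChE (50 mU/mL in the enzyme mix) and human liver microsomes (0.25 mg/mL final) were preincubated with compound and NADPH (0.25 mg/mL final) for 30 min at 37 C. Acetylthiocholine/DTNB was then added; thiocholine was read colorimetrically after 10 min at room temperature.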
As for `C/C=C(\C)C#N`, the Potency entry is “inactive”.

With `CC(=O)OC(OC(C)=O)c1ccc([N+](=O)[O-])o1`, the Potency result was “inactive”.

`Fc1ccc(C(c2ccc(F)cc2)N2CCN(C/C=C/c3ccccc3)CC2)cc1`: the Potency entry is “inactive”.

For the molecule `COC(=O)C1=C(C)NC(COC(N)=O)=C(C(=O)OC(C)C)C1c1cccc(Cl)c1Cl` (stereo unspecified), the Potency entry was “inactive”.

As for `CCCCc1ccc2c(n1)[C@@H](c1ccc(OC)cc1C[C@H](C)C(=O)O)[C@H](C(=O)O)[C@H]2c1ccc2c(c1)OCO2`, the Potency entry is “inactive”.

On to `CCOc1ccc2ccccc2c1C(=O)N[C@@H]1C(=O)N2[C@@H]1SC(C)(C)[C@@H]2C(=O)O`, for which the Potency entry was “inactive”.

As for `O=C(NCCO[N+](=O)[O-])c1cccnc1`, the Potency entry was “inactive”.

Turning to `CC(=O)Nc1ccc(OCCOCCOc2ccc(NC(C)=O)cc2)cc1`, the Potency result was “inactive”.

With `COCCOCCOCCOCCOC`, the Potency entry was “inactive”.

For `O=C(O)[C@@H]1[C@H]2C[C@H]3c4[nH]c5ccccc5c4CCN3C[C@@H]2CC[C@@H]1O`, the Potency entry was “inactive”.

As for `CC1(C)CCC(C)(C)c2cc(C(=O)Nc3ccc(C(=O)O)cc3)ccc21`, the Potency result is “inactive”.

Turning to `Nc1ccc(NC(=O)c2ccc(N)cc2)cc1`, the Potency result was “inactive”.

Consider `CNC(C)=O`, for which the Potency entry is “inactive”.

For `CC(C)c1ccc2oc3nc(N)c(C(=O)O)cc3c(=O)c2c1`, the Potency result was “inactive”.

Consider `FC(F)(F)C(Cl)(Cl)Cl`, for which the Potency entry was “inactive”.

In the case of `O=S(O)(O)=S`, the activity change, negative = inhibition is 0.162% [at 10.5 µM] (inactive).

For the molecule `C[C@@H](O)[C@H]1C(=O)N2C(C(=O)O)=C(SCCN=CN)C[C@H]12`, the Potency entry was “inactive”.

Consider `C#C[C@]1(O)CC[C@H]2[C@@H]3CCc4cc(OC5CCCC5)ccc4[C@H]3CC[C@@]21C`, for which the Potency result was “inactive”.

Consider `CCCCCCC(C)Nc1ccc(Nc2ccccc2)cc1` (stereo unspecified), for which the Potency entry is “inactive”.

`CN1CCCC1`: the Potency entry is “inactive”.

Take `CC(C)CCCO`: the Potency entry was “inactive”.

Regarding `CN1CCC(=C2c3ccccc3Sc3ccccc32)CC1`, the Potency result is “inactive”.

In the case of `CCCCOC(=O)/C=C\C(=O)OCCCC`, the Potency result was “inactive”.

On to `OCC(CO)n1cnc(-c2ccc(F)cc2)c1-c1ccnc(Oc2ccccc2)n1`, for which the Potency result is “inactive”.

Consider `Cc1ccccc1S`, for which the Potency entry was “inactive”.

Consider `CC[N+]1(CC)CCC(=C(c2ccccc2)c2ccccc2)C1C` (stereo unspecified), for which the Potency entry was “inactive”.

For the molecule `NC(=O)c1ccccc1`, the Potency entry was “inactive”.

Take `COc1ccc(/C=C/c2cc(OC)cc(=O)o2)cc1`: the Potency result is “inactive”.

As for `Cc1cc(C)c(O)c(C(C)(C)C)c1`, the Potency result was “inactive”.

With `CC(C)=CCC/C(C)=C/COC=O`, the Potency result is “inactive”.

Turning to `CCOc1ccccc1O`, the Potency entry is “inactive”.

On to `CCC1(C)NC(=O)NC1=O` (stereo unspecified), for which the Potency result is “inactive”.

As to `CC[C@H]1O[C@]2(CC[C@@H]1C)C[C@@H]1C[C@@H](C/C=C(\C)C[C@@H](C)/C=C/C=C3\CO[C@@H]4[C@H](O)C(C)=C[C@@H](C(=O)O1)[C@]34O)O2`, the Potency result was “inactive”.

Regarding `CC(C)(C)c1cc(CO)cc(C(C)(C)C)c1O`, the Potency result is “inactive”.

For `COc1cccc(OC)c1`, the Potency result was “inactive”.

`CCO[Si](OCC)(OCC)OCC`: the Potency entry is “inactive”.

Regarding `OC1CCC(C2CCCCC2)CC1` (stereo unspecified), the Potency entry was “inactive”.

Turning to `OC1CCCCC1c1ccccc1` (stereo unspecified), the Potency entry was “inactive”.

In the case of `CCN(CC)CCOc1ccc(Cc2ccccc2)cc1`, the Potency result is “inactive”.

As to `Nc1nc(N)nc(-c2cc(Cl)ccc2Cl)n1`, the Potency result was “inactive”.

(Values after PubChem BioAssay (Tox21).)
